# Reference: PubChem BioAssay
# Where “and” joins values, the source holds several entries; their conditions need not be identical. Equal entries are not always repeated. Calls of active or inactive are those of the source.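 How the source made its calls, unless noted: active means normalized viability below 100% at a tested concentration; inactive means the rest.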
# Tests used:
# [1] = liver-stage malaria parasite growth inhibition, primary screen, cell-based, HepG2, luciferase luminescence, HepG2 viability (AID 624349; in the data active means parasite load remaining mostly below about 12%, no sharp cut-off; inactive means mostly above about 10%;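 further: 100% = mean of DMSO negative control wells on the same plate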); conditions: P. berghei liver stage in HepG2, luciferase luminescence, concentration not given here; parasite load remaining: stronger effect = lower value; viability: measured here: HepG2 viability without parasites
# [2] = stimulators of nuclear beta-catenin in C2C12, primary screen, imaging, WNT3A-conditioned medium, mouse C2C12, NPC library (AID 1117326; in the data active means nuclear beta-catenin stimulation mostly above about 4.2%, no sharp cut-off; inactive means mostly below about 10%); conditions: stronger effect = higher value
# [3] = stimulators of insulin release from INS-1E, primary screen, cell-based, 5 mM glucose, NPC library (AID 1117329;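 active means compound raises insulin release from rat beta cells at 5 mM glucose, no numeric limit stated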); conditions: rat INS-1E insulin secretion, at 10 µM, stronger effect = higher value
# [4] = growth inhibition of GSK3B-pretreated HCT116 cells – cell-based, CellTiter-Glo, 0.2 to 20 µM (AID 1117336;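 active means compounds lowering colon cancer cell viability after pretreatment blocking the GSK3B kinase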); conditions: HCT116 viability after GSK3B inhibitor, at 20 µM, stronger effect = higher value
# [5] = inhibition of endothelial tube formation, primary screen, imaging, VEGF stimulated, CD31 staining, tube area, NPC library (AID 1117340;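 active means compound that reduces growth-factor-driven endothelial tube area in a mixed cell culture, no cutoff stated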); conditions: VEGF-stimulated ADSC/ECFC co-culture, at 10 µM, stronger effect = higher value
# [6] = glucagon-like peptide 1 release enhancers, primary assay, NCI-H716 cell line, NPC library (AID 1117341;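 active means compound raises GLP1 secretion from the human gut endocrine cells, with no numeric limit stated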); conditions: NCI-H716 cells, at 10 µM, stronger effect = higher value
# [7] = HCT116 colon cancer cell growth inhibition, primary screen, CellTiter-Glo luminescence, NPC library (AID 1117342;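 active means compounds that lower survival of HCT116 colon cancer cells in the luminescence readout, no numeric limit stated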); conditions: at 20 µM (top of the series)
# [8] = CellTiter-Glo luminescent readout of SW480 viability loss, NPC library primary (AID 1117343;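 active means compounds that lower viability of the colon cancer cells in the luminescence readout, with no numeric limit stated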); conditions: CellTiter-Glo luminescence; at 20 µM (top of the series) unless noted
# [9] = decreased DLD-1 cellular survival, CellTiter-Glo luminescent readout, NPC compound collection, primary HTS (AID 1117346;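 active means compounds that lower survival of DLD-1 colon cancer cells in the luminescence readout, no cutoff given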); conditions: DLD-1 viability, CellTiter-Glo luminescence; at 20 µM (top of the series)
# [10] = differential killing of epithelial or mesenchymal cells, primary screen, imaging, PC-3E GFP, TEM4-18 mCherry, co-culture (AID 1345086;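 active means compounds killing one labelled cell type while sparing the other, by normalised counts and ratio limits, not self-fluorescent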;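 on all read-outs here: cells exposed to compound for 72 h before imaging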;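 on red/green cell ratio (normalised): normalised mesenchymal count divided by normalised epithelial count so high means epithelial killing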); conditions: imaging cell counts, at 1 µM; for red/green cell ratio (normalised): actives lie on both sides, counts scaled to control wells, 1 = unselective
# [11] = sensitizers of A549 cells to miR-34 induction, primary screen, imaging, A549 dox-inducible miR-34, nuclei and caspase counts (AID 1347080;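 active means compounds whose cell count with miR-34 switched on is under 0.7 times the count with it off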); conditions: A549 miR-34 inducible, Hoechst nuclei count, 48 h
# [12] = survival rescue of mitochondrial mutant cells in low glucose, primary screen, MELAS cybrids, Rieske KO mouse fibroblasts, CellTiter-Glo (AID 1508586;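 active means mean z-score across replicates of 1.96 or higher in either the MELAS or the Rieske mutant cell line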;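 further: z relative to plate mean and SD of compound and empty wells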)
# [13] = biological target: NAD(+) hydrolase SARM1 (Homo sapiens) (UniProt Q6SZW1); test: SARM1 TIR NADase inhibitors, cell lysate, NAD-Glo luminescence (AID 1508614;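 active means compound whose remaining NAD level is above about 45 nM, limit read from the data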); conditions: SAM-TIR HEK293T lysate NADase, at 1 µM, stronger effect = higher value
# [14] = ovarian cancer cell viability with rucaparib, profiling panel, oncology-focused library, rucaparib conditional (AID 1508598); conditions: patient-derived ovarian cancer cells, CellTiter-Glo viability, 144 h, stronger effect = lower value
# [15] = measured here: epithelial PC-3E GFP cell survival
# [16] = measured here: mesenchymal TEM4-18 mCherry cell survival
# [17] = stronger effect = lower value, cell number ratio, induced over uninduced
# [18] = measured here: relative caspase fold change +Dox/-Dox
# [19] = measured here: total cells with miR-34 induction, stronger effect = lower value
# [20] = measured here: total cells without miR-34 induction
# [21] = MELAS cybrid survival, CellTiter-Glo 48 h, stronger effect = higher value
# [22] = Rieske KO mouse fibroblast survival, CellTiter-Glo 72 h
# Chain of NAD(+) hydrolase SARM1 (Homo sapiens) (Q6SZW1 whole entry, looked up): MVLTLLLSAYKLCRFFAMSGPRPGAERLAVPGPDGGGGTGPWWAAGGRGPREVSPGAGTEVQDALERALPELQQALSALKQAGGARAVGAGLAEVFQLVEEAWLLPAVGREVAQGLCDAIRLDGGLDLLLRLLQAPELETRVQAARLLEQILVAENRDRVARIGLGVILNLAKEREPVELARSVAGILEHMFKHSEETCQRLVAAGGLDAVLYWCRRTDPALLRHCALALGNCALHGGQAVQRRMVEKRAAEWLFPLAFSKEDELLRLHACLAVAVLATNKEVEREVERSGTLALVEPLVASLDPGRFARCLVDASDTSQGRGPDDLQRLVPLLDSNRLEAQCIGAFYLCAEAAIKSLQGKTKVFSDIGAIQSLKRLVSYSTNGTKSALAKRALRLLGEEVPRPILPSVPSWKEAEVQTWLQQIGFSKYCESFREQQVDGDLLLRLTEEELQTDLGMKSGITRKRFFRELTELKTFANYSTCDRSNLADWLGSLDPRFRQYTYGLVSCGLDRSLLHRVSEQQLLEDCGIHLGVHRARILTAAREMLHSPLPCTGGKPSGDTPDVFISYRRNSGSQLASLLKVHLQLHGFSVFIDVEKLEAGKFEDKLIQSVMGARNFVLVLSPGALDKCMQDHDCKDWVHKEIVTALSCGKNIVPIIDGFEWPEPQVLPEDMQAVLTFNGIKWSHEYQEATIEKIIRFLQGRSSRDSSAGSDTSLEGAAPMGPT
smiles,measurement,setting,value
NCCCNCCSP(=O)(O)O,parasite load remaining,[1],26.6% (inactive)
same,viability,[1],110%
same,nuclear beta-catenin stimulation,[2]; at 10 µM,-1.3% (inactive)
same,nuclear beta-catenin stimulation,"[2]; stimulation, at 2 µM",0.9%
same,insulin secretion stimulation,[3],3% (inactive)
same,viability decrease,[4],-4.2% (inactive)
same,tube area decrease,[5],-8.5% (inactive)
same,GLP1 secretion stimulation,[6],-1.2% (inactive)
same,inhibition of viability,[7],2.2% (inactive)
same,viability decrease (inhibition),[8],0.3% (inactive)
same,viability decrease (inhibition),[9],0% (inactive)
same,red/green cell ratio (normalised),[10],1.19 (inactive)
same,normalised cell number,[10]; [15],1.03
same,normalised cell number,[10]; [16],1.23
same,fold change,[11]; [17],1.03 (inactive) and 0.865 (inactive)
same,fold change,[11]; [18],1.84 and 1.27
same,cell count,[11]; [19],10300 and 9430
same,cell count,[11]; [20],10000 and 10900
same,z-score,[12]; [21],0.141 (inactive) and 0.413 (inactive)
same,z-score,[12]; [22],-0.0647 and -0.947
same,remaining NAD,[13],10 nM (inactive)
COc1c(C)c2c(c(O)c1C/C=C(\C)CCC(=O)OCCN1CCOCC1)C(=O)OC2,parasite load remaining,[1],10.4% (inactive)
same,viability,[1],140%
same,nuclear beta-catenin stimulation,[2]; at 10 µM,19.6% (inactive)
same,nuclear beta-catenin stimulation,"[2]; stimulation, at 2 µM",28.6%
same,insulin secretion stimulation,[3],1.7% (inactive)
same,viability decrease,[4],98.3% (active)
same,tube area decrease,[5],79.8% (active)
same,GLP1 secretion stimulation,[6],0.3% (inactive)
same,inhibition of viability,[7],83.9% (active)
same,viability decrease (inhibition),[8],71.8% (active)
same,viability decrease (inhibition),[9],53.3% (active)
same,red/green cell ratio (normalised),[10],0.71 (inactive)
same,normalised cell number,[10]; [15],1.24
same,normalised cell number,[10]; [16],0.88
same,fold change,[11]; [17],0.954 (inactive)
same,fold change,[11]; [18],1.15
same,cell count,[11]; [19],3090
same,cell count,[11]; [20],3240
same,z-score,[12]; [21],-0.954 (inactive)
same,z-score,[12]; [22],1.62
same,viability,"[14]; at 0.000305 µM, OCI-C5x cells, with rucaparib 10 µM, 100% = cells with rucaparib alone",104% (inactive)
same,viability,"[14]; at 0.000305 µM, OCI-C5x cells, without rucaparib",112% (inactive)
same,viability,"[14]; at 0.000305 µM, OCI-P5x cells, with rucaparib 20 µM, 100% = cells with rucaparib alone",90.9% (active)
same,viability,"[14]; at 0.000305 µM, OCI-P5x cells, without rucaparib",100% (inactive)
same,viability,"[14]; at 0.00122 µM, OCI-C5x cells, with rucaparib 10 µM, 100% = cells with rucaparib alone",119% (inactive)
same,viability,"[14]; at 0.00122 µM, OCI-C5x cells, without rucaparib",108% (inactive)
same,viability,"[14]; at 0.00122 µM, OCI-P5x cells, with rucaparib 20 µM, 100% = cells with rucaparib alone",95.2% (active)
same,viability,"[14]; at 0.00122 µM, OCI-P5x cells, without rucaparib",104% (inactive)
same,viability,"[14]; at 0.00488 µM, OCI-C5x cells, with rucaparib 10 µM, 100% = cells with rucaparib alone",122% (inactive)
same,viability,"[14]; at 0.00488 µM, OCI-C5x cells, without rucaparib",110% (inactive)
same,viability,"[14]; at 0.00488 µM, OCI-P5x cells, with rucaparib 20 µM, 100% = cells with rucaparib alone",101% (inactive)
same,viability,"[14]; at 0.00488 µM, OCI-P5x cells, without rucaparib",108% (inactive)
same,viability,"[14]; at 0.0195 µM, OCI-C5x cells, with rucaparib 10 µM, 100% = cells with rucaparib alone",115% (inactive)
same,viability,"[14]; at 0.0195 µM, OCI-C5x cells, without rucaparib",113% (inactive)
same,viability,"[14]; at 0.0195 µM, OCI-P5x cells, with rucaparib 20 µM, 100% = cells with rucaparib alone",108% (inactive)
same,viability,"[14]; at 0.0195 µM, OCI-P5x cells, without rucaparib",109% (inactive)
same,viability,"[14]; at 0.0781 µM, OCI-C5x cells, with rucaparib 10 µM, 100% = cells with rucaparib alone",146% (inactive)
same,viability,"[14]; at 0.0781 µM, OCI-C5x cells, without rucaparib",149% (inactive)
same,viability,"[14]; at 0.0781 µM, OCI-P5x cells, with rucaparib 20 µM, 100% = cells with rucaparib alone",107% (inactive)
same,viability,"[14]; at 0.0781 µM, OCI-P5x cells, without rucaparib",87.7% (active)
same,viability,"[14]; at 0.313 µM, OCI-C5x cells, with rucaparib 10 µM, 100% = cells with rucaparib alone",172% (inactive)
same,viability,"[14]; at 0.313 µM, OCI-C5x cells, without rucaparib",147% (inactive)
same,viability,"[14]; at 0.313 µM, OCI-P5x cells, with rucaparib 20 µM, 100% = cells with rucaparib alone",89.1% (active)
same,viability,"[14]; at 0.313 µM, OCI-P5x cells, without rucaparib",63.2% (active)
same,viability,"[14]; at 1.25 µM, OCI-C5x cells, with rucaparib 10 µM, 100% = cells with rucaparib alone",157% (inactive)
same,viability,"[14]; at 1.25 µM, OCI-C5x cells, without rucaparib",110% (inactive)
same,viability,"[14]; at 1.25 µM, OCI-P5x cells, with rucaparib 20 µM, 100% = cells with rucaparib alone",74.3% (active)
same,viability,"[14]; at 1.25 µM, OCI-P5x cells, without rucaparib",42.1% (active)
same,viability,"[14]; at 5 µM, OCI-C5x cells, with rucaparib 10 µM, 100% = cells with rucaparib alone",69% (active)
same,viability,"[14]; at 5 µM, OCI-C5x cells, without rucaparib",52.7% (active)
same,viability,"[14]; at 5 µM, OCI-P5x cells, with rucaparib 20 µM, 100% = cells with rucaparib alone",52.6% (active)
same,viability,"[14]; at 5 µM, OCI-P5x cells, without rucaparib",30.9% (active)
same,remaining NAD,[13],10 nM (inactive)
